Data reported in PubChem BioAssay AID492998 (Southern Research Specialized Biocontainment Screening …, 2010).
The campaign covered roughly 2,300 compounds. About 550 (24%) were called active. The list is a sample of the results. Measured potencies and affinities stand elsewhere. Values without a mark were called inactive. How the calls were made is not given here.

Assay: Vero E6 cell cytotoxicity, dose response, cytotoxicity control for non-replicating M. tuberculosis project, secondary assay (AID 492998);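 further: 100% = vehicle-treated cells and 0% = background wells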
Settings: series mostly up to 20 µM; viability: at the top concentration
For `Cc1ccc(CN2CC(C(=O)OCc3ccccc3Cl)CC2=O)cc1` (centres undefined), the “viability” value was 98.3%. For `Cc1ccc(C(=O)COC(=O)CCc2ccc(S(=O)(=O)N3CCCCC3)cc2)cc1`, the “viability” value was 98.9%. For `Cc1ccc(N2NC(=O)/C(=C/C=C/c3ccco3)C2=O)cc1C`, the “viability” value was 98.1%. For `Cc1ccc(OCCCCn2ccnc2)c(Cl)c1`, the “viability” value was 84.3%. With `CC1(C)Oc2ccc(NC(=O)C3COc4ccccc4O3)cc2O1` (centres undefined) the “viability” value was 97.8%. With `O=C(Oc1ccccc1Cl)c1ccc2c(=O)n3c(nc2c1)CCC3` the “viability” value was 95.4%. For `CCOc1ncccc1C(=O)OCC(=O)N1CCc2ccccc21`, the “viability” value was 98.4%. For `C=CCOC(=O)c1ccc(-n2cnc(C)n2)nc1`, the “viability” value was 102%. With `O=C1CCC/C(=N/Nc2ccc(Cl)cc2)C1` the “viability” value was 96.4%. In the case of `CCc1nnc(N/N=C/c2c(F)cccc2Cl)n1N`, the “viability” value is reported as 106%. With `CCc1ccc(Cc2cnc(NC(=O)C3=NCCN3)s2)cc1` the “viability” value was 89.2%. For `Cn1c(SCCOc2cccc(Cl)c2)nnc1-c1ccncc1`, the “viability” value was 92.3%. For `O=C(Oc1ccccc1)c1cccc(COC(=O)c2cnccn2)c1`, the “viability” value was 92.2%. For `O=S(=O)(c1ccc(Cl)c2ccccc12)N1CCCC1`, the “viability” value was 90.6%. With `c1ccc(-c2noc(CC3CCCCC3)n2)nc1` the “viability” value was 93.4%. For `O=C(COc1ccc(Cl)cc1)Nc1ccc2[nH]ncc2c1`, the “viability” value was 84.2%. For `CC(C)c1ccc(OCC(=O)NCc2ccccc2)cc1`, the “viability” value was 98.7%. In the case of `CCOC(=O)C(C)Oc1ccc(OCc2ccccc2)cc1` (centres undefined), the “viability” value is reported as 85%. In the case of `Cc1cccc(NC(=O)c2ccc(OC3CSC3)cc2)c1`, the “viability” value is reported as 95.8%. For `O=C(CCNc1ccc(Cl)cc1)c1cccs1`, the “viability” value was 93.9%. For `O=C(c1cccs1)N1CCN(c2ccc(Cl)cc2)CC1`, the “viability” value was 98.4%. With `O=C(NNC(=O)c1cccs1)c1ccc(Br)o1` the “viability” value was 104%. With `Cc1ccc(CC(=O)N2CCN(c3ccc([N+](=O)[O-])cc3)CC2)cc1` the “viability” value was 81.7%. With `O=[N+]([O-])c1ccc(CN2CCN(c3ccccc3)CC2)o1` the “viability” value was 116%. For `O=C(N/N=C/c1ccc([N+](=O)[O-])o1)c1ccc(NS(=O)(=O)c2cccs2)cc1`, the “viability” value was 86.5%. In the case of `O=[N+]([O-])c1ccc(N2CCN(Cc3ccc([N+](=O)[O-])o3)CC2)cc1`, the “viability” value is reported as 87%. For `O=C1CCCC(O)=C1C=Nc1ccc2c(c1)oc1ccccc12`, the “viability” value was 88.5%. For `CCCCCCOc1ccc(C(=O)O)cc1C#N`, the “viability” value was 92.4%. For `CCC(=O)c1ccc(OC(=O)c2ccc(Br)o2)cc1`, the “viability” value was 94%. For `Cc1cccc2nc(CSc3nc4cc([N+](=O)[O-])ccc4s3)cn12`, the “viability” value was 97.2%. With `Cc1nc2scc(-c3ccccc3)c2c(=O)o1` the “viability” value was 102%. For `C=CCn1c(C)cc(C2=NNC(=NCc3ccccc3)SC2)c1C`, the “viability” value was 84.2%. With `Cc1ccc2c(c1)c1c3n2CCN=C3CCC1` the “viability” value was 109%. With `CCNC(=O)COC(=O)c1ccc(-c2nc3ccccc3s2)s1` the “viability” value was 109%. For `O=C(N/N=C/c1cccc2nccnc12)c1ccncc1`, the “viability” value was 104%. With `Cc1ccc(/C=N/NC(=O)c2ccncc2)o1` the “viability” value was 100%. In the case of `Cc1ccsc1/C=N/NC(=O)c1ccncc1`, the “viability” value is reported as 106%. For `O=C(N/N=C/c1ccc[nH]1)c1ccncc1`, the “viability” value was 103%. For `Clc1ccccc1CSc1nnc([C@@H]2CCCN2)o1`, the “viability” value was 98.8%. For `Cc1cccc(Cc2cnc(NC(=O)C3=NCCN3)s2)c1`, the “viability” value was 85.1%. In the case of `C=C[C@]1(C)C=C2CCC3[C@](C)(CCC[C@@]3(C)C(=O)O)C2CC1` (some centres undefined), the “viability” value is reported as 100%. With `S=C1NC2(CCCC2)N=C1c1ccccc1` the “viability” value was 107%. In the case of `Cc1ccc(C)c(NC(=O)COC(=O)c2cc3ccccc3oc2=O)c1`, the “viability” value is reported as 112%. For `CN1CCC(O)(c2ccccc2)C(C(=O)c2ccccc2)C1` (centres undefined), the “viability” value was 70.1%. For `Cc1cccc(N2CCN(C(=O)Cn3sc4nc(C)cc(C)c4c3=O)CC2C)c1` (centres undefined), the “viability” value was 82.3%. For `CCCOC(=O)NC1CCS(=O)(=O)C1` (centres undefined), the “viability” value was 93.6%. In the case of `O=C(Nc1ncccn1)c1ccc([N+](=O)[O-])o1`, the “viability” value is reported as 91.3%. For `O=C(Nc1nnc(COc2ccc(Cl)cc2)s1)c1ccco1`, the “viability” value was 102%. In the case of `CC(C)(C)c1csc(NC(=O)c2ccccc2O)n1`, the “viability” value is reported as 76.7%. In the case of `O=C(Nc1nccs1)c1ccc(COc2ccc(Cl)cc2)o1`, the “viability” value is reported as 99.7%. In the case of `Cc1csc(NC(=O)c2cc([N+](=O)[O-])cc([N+](=O)[O-])c2)n1`, the “viability” value is reported as 90.4%. With `O=C(CN1CCN(c2ccc([N+](=O)[O-])cc2)CC1)Nc1ccccn1` the “viability” value was 93.9%. In the case of `Fc1cccc2sc(N3CCCC3)nc12`, the “viability” value is reported as 102%. With `O=C(CCC1CCCC1)NCc1ccccn1` the “viability” value was 95.9%. For `CCN(CC)S(=O)(=O)c1ccc(C(=O)OCn2nnc3ccccc3c2=O)cc1`, the “viability” value was 102%. With `Nc1ccc(Br)c2cccnc12` the “viability” value was 78.7%. For `CCN(CC)c1ccc(-c2sc(Nc3ccccc3)n[n+]2-c2ccc(F)cc2)cc1`, the “viability” value was 94.7%. With `Cc1cc(C(=O)N/N=C/c2cccc(Cl)c2Cl)no1` the “viability” value was 98.8%. For `CSc1ccc(NC(=O)Nc2cccn(Cc3ccccc3)c2=O)cc1`, the “viability” value was 70%. For `CCN(CC)c1ccc(NC2CC(=O)N(CCc3ccc(OC)cc3)C2=O)cc1` (centres undefined), the “viability” value was 87%. In the case of `CN1C(c2ccccc2)CC(=NO)CC1c1ccccc1` (centres undefined), the “viability” value is reported as 101%. For `COc1ccc(-c2nnc(SCC(C)C)o2)cc1`, the “viability” value was 97.1%. In the case of `COc1ccc(-c2nnc(NC(=O)C3=COCCO3)o2)cc1`, the “viability” value is reported as 98.6%. In the case of `O=C(COc1ccccc1)Nc1nnc(-c2ccc3c(c2)CCCC3)o1`, the “viability” value is reported as 108%. For `O=C(CNC(=O)c1ccc(Br)cc1)c1ccc(Br)cc1`, the “viability” value was 102%. With `COC(=O)COc1ccc(-c2ccc(F)cc2)cc1C=O` the “viability” value was 109%. For `CC(=O)Nc1ccc(OC(=O)c2ccc(Br)c([N+](=O)[O-])c2)cc1`, the “viability” value was 91.4%. In the case of `CC(C)C1O/C(=N/C(=O)Nc2ccc(Cl)c(Cl)c2)NC1=O` (centres undefined), the “viability” value is reported as 99.6%. For `COc1n[nH]c(C(=O)Nc2cc(F)ccc2C)c1[N+](=O)[O-]`, the “viability” value was 86.7%. In the case of `CC(C)(C)NC(=O)COC(=O)c1snc(C(=O)NC2CCCCC2)c1N`, the “viability” value is reported as 89.4%. In the case of `COc1ccc(NC(=O)COc2ccc3c(c2)CCC3)cc1`, the “viability” value is reported as 92.8%. With `O=C(OCC(=O)c1c[nH]c2ccccc12)c1ccc([N+](=O)[O-])s1` the “viability” value was 97.2%. For `O=C(CN1CCOCC1)N/N=C/c1ccc(-c2ccc(Br)cc2)o1`, the “viability” value was 87%. For `O=C(CCSc1nnc(-c2ccncc2)o1)Nc1cccc(Cl)c1`, the “viability” value was 106%. With `CCc1ccc(OCCCC(=O)Nc2nccs2)cc1` the “viability” value was 102%. In the case of `CSc1ccc(C(=O)C2CCCN(Cc3cc4ccccc4[nH]3)C2)cc1` (centres undefined), the “viability” value is reported as 102%. For `COc1ccc(C(=O)C2CCCN(C(=O)c3ccc(CSC)o3)C2)cc1F` (centres undefined), the “viability” value was 94.1%. With `O=C(CCS(=O)(=O)c1ccc(Cl)cc1)Oc1ccc2c(c1)OCO2` the “viability” value was 111%. In the case of `CC1=NN(C(=O)COc2ccccc2)C(O)(c2ccccc2)C1` (centres undefined), the “viability” value is reported as 108%. In the case of `CC(Cc1cccs1)NC(=O)c1cccc(Cl)c1` (centres undefined), the “viability” value is reported as 96.6%. For `CCc1ccc(NC(=O)C(=O)NNC(=O)c2cccc(OC)c2)cc1`, the “viability” value was 96.3%. For `Cc1ccc(C(=O)Oc2cccc(-n3cnnn3)c2)cc1`, the “viability” value was 87.5%. For `CCOC(=O)c1csc(-c2snnc2C)n1`, the “viability” value was 99%. With `O=C(NNC1=C(C(=O)C(F)(F)F)CCC1)c1ccccc1Cl` the “viability” value was 80.3%. With `N#CC1=C(N)Oc2n[nH]c(-c3cccnc3)c2C1c1ccc([N+](=O)[O-])o1` (centres undefined) the “viability” value was 99.4%. In the case of `Cc1ccc(-c2nnc(NC3CCCC3)s2)cc1`, the “viability” value is reported as 98.6%. In the case of `CCOC(=O)c1c(C)nc2cc(C)ccn12`, the “viability” value is reported as 103%. In the case of `Cc1ccc(-c2nc3ccccn3c2Nc2ccccc2)o1`, the “viability” value is reported as 97.9%. With `Cc1c(-c2ccc(Br)cc2)nc2ccccn12` the “viability” value was 102%. With `FC(F)(F)c1ccc(-c2nnc(-c3cccnc3)o2)cc1` the “viability” value was 111%. With `CCOC(=O)c1ccc(N=CC2=C(O)CC(C)(C)CC2=O)cc1` the “viability” value was 118%. In the case of `O=C(c1nnc(-c2ccc(Cl)cc2)o1)C1CCCC1`, the “viability” value is reported as 88.8%. With `COc1ccc(CNC(=O)COC(=O)C2CC3C=CC2C3)cc1` (centres undefined) the “viability” value was 105%. With `CSc1ccc(COC(=O)CCS(=O)(=O)c2ccc(C)cc2)cc1` the “viability” value was 110%. In the case of `Cc1cc(OCCCn2ccnc2)ccc1C(C)C`, the “viability” value is reported as 89.4%. In the case of `C=C1Cn2c(nnc2-c2ccc(Cl)cc2)S1`, the “viability” value is reported as 106%. For `Cc1cccc(OC(=O)c2ccc3nccnc3c2)c1`, the “viability” value was 95.6%. In the case of `CCOC(=O)CN(C#N)c1nc(N(C)C)nc(N(C)C)n1`, the “viability” value is reported as 95%. With `Cc1cc(OCCCCn2ccnc2)cc(C)c1Cl` the “viability” value was 81.2%. For `O=C(COC(=O)c1ccccc1Br)Nc1ccccc1F`, the “viability” value was 99.3%. In the case of `O=C(NCc1ccc2c(c1)OCO2)c1ccc(Cl)s1`, the “viability” value is reported as 108%. With `Cc1cccc(Cn2ccc(NC(=O)c3ccc4c(c3)OCO4)n2)c1` the “viability” value was 90.8%. For `CCc1ccc(NC(=O)COc2ccc3c(c2)OCO3)cc1`, the “viability” value was 93.2%. For `CCOC(=O)c1csc(COc2ccc(OC)cc2)n1`, the “viability” value was 112%. For `CC1(c2nnc(Cc3ccccc3)o2)CC(c2ccccc2[N+](=O)[O-])=NO1` (centres undefined), the “viability” value was 93.6%. With `Cc1ccc(C(=O)Nc2nccs2)cc1` the “viability” value was 97.7%. For `Cc1ccc(CNC(=O)c2cnccn2)cc1`, the “viability” value was 110%. For `CN1C(=O)CC(N2CCC(c3nc4ccccc4s3)CC2)C1=O` (centres undefined), the “viability” value was 102%. In the case of `O=C(CNC(=O)c1ccccc1F)OCc1csc(-c2ccccc2)n1`, the “viability” value is reported as 90.8%. In the case of `O=C(CCSc1ccc(Cl)cc1)NC1CCCC1`, the “viability” value is reported as 98%. With `FC(F)c1nnc2ccc(Cl)nn12` the “viability” value was 93.2%. In the case of `Cc1ncsc1CCOC(=O)c1ccc([N+](=O)[O-])cc1`, the “viability” value is reported as 89.9%. For `CN(C)S(=O)(=O)c1ccc(C(=O)Oc2ccccc2)cc1`, the “viability” value was 100%. For `CCOC(=O)c1c(-c2ccc(C)o2)csc1NC(=O)CN1CCCCC1`, the “viability” value was 79.5%. In the case of `COc1ccc(OCC(=O)NNC(=O)c2ccccn2)cc1`, the “viability” value is reported as 95.1%. In the case of `O=C(COc1ccc(Cl)cc1)NNC(=O)c1ccccn1`, the “viability” value is reported as 71.8%. For `O=C(N/N=C/c1ccc[nH]1)c1cccnc1`, the “viability” value was 94.2%. In the case of `O=C(OCC(=O)C12CC3CC(CC(C3)C1)C2)c1ccccn1`, the “viability” value is reported as 103%. With `O=C(Nc1ncccc1O)c1ccc(Oc2ccccc2)cc1` the “viability” value was 91.3%. With `COc1ccc(C(=O)N/N=C/c2cccc3cccnc23)cc1` the “viability” value was 81.4%. For `O=C(NNC(=O)C12CC3CC(CC(C3)C1)C2)c1cnccn1`, the “viability” value was 92.2%. With `O=C(NC(=S)NNC(=O)[C@H]1C[C@@H]1c1ccccc1)c1cccc(F)c1` the “viability” value was 76.5%. With `COc1cccc2[nH]c3c(Cl)ncnc3c12` the “viability” value was 84.3%. In the case of `CC1CCCN(CCSc2ccc(Cl)cc2)C1` (centres undefined), the “viability” value is reported as 92.3%.
